Source: PubChem BioAssay

Experiments:
Experiment in all cases: Peg3 promoter luciferase inhibitors, potency, dose response, cell-based, HeLa, CREF/GAPDH counter-screen panel (AID 624167)
PEG-3 [1] = molecular target: PEG-3 (UniProt Q6IN02); details: CREF/GAPDH counter-screens; HeLa PEG-Prom luciferase reporter, overnight, run 1, dose range 1, at 100 µM (top of the series) unless noted
PEG-3 [2] = molecular target: PEG-3 (UniProt Q6IN02); details: CREF/GAPDH counter-screens; HeLa PEG-Prom luciferase reporter, overnight, run 2, dose range 1, at 100 µM (top of the series) unless noted
Rat fibroblasts (CREF) [3] = details: CREF/GAPDH counter-screens; run 1, dose range 1, at 100 µM (top of the series)
Rat fibroblasts (CREF) [4] = details: CREF/GAPDH counter-screens; run 2, dose range 1, at 100 µM (top of the series)

Sequence of PEG-3 (Q6IN02 whole entry, looked up): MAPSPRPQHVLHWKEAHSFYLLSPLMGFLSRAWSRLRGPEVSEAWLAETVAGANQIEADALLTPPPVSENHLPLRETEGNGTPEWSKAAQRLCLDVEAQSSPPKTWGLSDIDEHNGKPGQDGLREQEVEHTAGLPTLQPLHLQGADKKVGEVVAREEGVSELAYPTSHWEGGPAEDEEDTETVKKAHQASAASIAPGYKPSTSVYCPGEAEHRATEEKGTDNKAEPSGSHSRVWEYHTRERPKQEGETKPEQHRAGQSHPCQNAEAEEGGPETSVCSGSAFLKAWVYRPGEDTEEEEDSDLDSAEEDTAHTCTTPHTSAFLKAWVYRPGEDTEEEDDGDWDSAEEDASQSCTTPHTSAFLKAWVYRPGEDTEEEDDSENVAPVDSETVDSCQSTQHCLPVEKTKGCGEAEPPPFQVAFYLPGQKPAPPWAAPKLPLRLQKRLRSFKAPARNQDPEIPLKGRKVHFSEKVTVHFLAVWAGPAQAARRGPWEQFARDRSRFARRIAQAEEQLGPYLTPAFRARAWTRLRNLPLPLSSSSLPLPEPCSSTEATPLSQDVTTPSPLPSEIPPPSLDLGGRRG

Structure (SMILES)	inhibition (PEG-3 [1]) [%]	inhibition (PEG-3 [2]) [%]	inhibition (Rat fibroblasts (CREF) [3]) [%]	inhibition (Rat fibroblasts (CREF) [4]) [%]
OCCNc1c2ccccc2nc2ccccc12	99.6	98.1	73.9	94.8
Nc1ccc(-c2nc3ccc(C(=O)O)cc3s2)cc1	98.2	98.9	89.1	90.5
Cc1cccc(OCC(=O)NCC(=O)N/N=C/c2cc(Br)cc(Br)c2O)c1	75	86.2	65.6	74.7
COc1ccc2c(c1)sc1nc(-c3ccccc3)cn12	100	97.3	98.8	98.5
O=C(Nc1ccc(Cc2ccncc2)cc1)c1ccc([N+](=O)[O-])o1	99.1	101	100	99.5
c1ccc(-c2nc(-c3ccccn3)no2)cc1	89.5	91.1	98	98.3
COc1ccc(S(=O)(=O)/N=C2\C=C(Nc3ccc(O)cc3)C(=O)c3ccccc32)cc1	96.4	99.7	101	97.4
O=C(Nc1ccccc1)c1nc[nH]c1C(=O)NCCCCCCNC(=O)c1[nH]cnc1C(=O)Nc1ccccc1	-14.1	24.2	-4.97	-1.9
S=C(NN=C(c1ccccc1)c1ccccn1)N(Cc1ccccn1)Cc1ccccn1	102	102	97.9	98
CCc1ccc(/C=C2\SC(=S)N(CCCC(=O)Nc3ccccn3)C2=O)cc1	92.7	81	-3.09	94.6
Oc1c(Br)cc(Br)c2cccnc12	81.8	71	88.2	94.5
